# Assay results: article PMC7862700, “An all-to-all approach to the identification of sequence-specific readers for epigenetic DNA modifications on cytosine”
# Columns and labels:
# Assay in all cases: DAPPL (digital affinity profiling via proximity ligation, sequencing); 10 mM Tris-HCl pH 7.5, 50 mM NaCl, 1 mM DTT, 4% glycerol, room temperature, 30 min; GST-TFs on glutathione beads, 16-mer random dsDNA library, 0.1% formaldehyde crosslink after washing; high values mean tight binding
# [1] = molecular target: T1, FLI1 (Homo sapiens, UniProt Q01543 1-452); settings: protein: recombinant; tags: N-terminal GST; dsDNA, one strand shown
# T1 sequence: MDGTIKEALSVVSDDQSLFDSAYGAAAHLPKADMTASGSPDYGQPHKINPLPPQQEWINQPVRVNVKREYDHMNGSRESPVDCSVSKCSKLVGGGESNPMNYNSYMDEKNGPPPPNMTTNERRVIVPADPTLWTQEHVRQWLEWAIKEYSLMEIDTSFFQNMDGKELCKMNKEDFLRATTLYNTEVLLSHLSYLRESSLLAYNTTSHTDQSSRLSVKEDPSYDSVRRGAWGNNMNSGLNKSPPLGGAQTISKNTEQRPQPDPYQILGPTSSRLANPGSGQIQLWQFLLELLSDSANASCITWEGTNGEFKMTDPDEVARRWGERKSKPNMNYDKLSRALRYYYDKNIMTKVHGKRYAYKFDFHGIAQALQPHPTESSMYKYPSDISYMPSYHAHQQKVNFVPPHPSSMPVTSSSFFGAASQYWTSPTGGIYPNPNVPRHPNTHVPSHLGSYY
# In short: (§1)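 Human transcription factors were made in yeast as GST fusions, captured on glutathione beads and barcoded with DNA. With a tag-only sample included, the pool was incubated with 200 nmole of a random double-stranded 16-mer DNA library in Tris/NaCl/DTT/glycerol buffer at room temperature for 30 min, then crosslinked with 0.1% formaldehyde after washing, ligated by proximity, amplified and sequenced. For binding signal, each hexamer's read frequency for a factor is divided by its frequency for the tag-only sample.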
# [2] = molecular target: T2, ELK1 (Homo sapiens, UniProt P19419 1-428); settings: protein: recombinant; tags: N-terminal GST; dsDNA, one strand shown
# T2 sequence: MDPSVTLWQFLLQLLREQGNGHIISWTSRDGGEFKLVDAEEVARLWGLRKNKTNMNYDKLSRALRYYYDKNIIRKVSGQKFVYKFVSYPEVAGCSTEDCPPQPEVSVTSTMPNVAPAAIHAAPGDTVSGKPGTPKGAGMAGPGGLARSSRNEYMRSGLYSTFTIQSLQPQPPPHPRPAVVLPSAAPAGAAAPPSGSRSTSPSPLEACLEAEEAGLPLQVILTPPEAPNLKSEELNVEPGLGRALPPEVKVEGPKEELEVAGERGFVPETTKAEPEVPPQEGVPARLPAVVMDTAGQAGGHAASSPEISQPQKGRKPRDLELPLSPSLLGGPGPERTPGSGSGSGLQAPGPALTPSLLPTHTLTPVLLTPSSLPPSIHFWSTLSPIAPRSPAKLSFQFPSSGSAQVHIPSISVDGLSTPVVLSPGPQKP
# In short: as §1
# [3] = molecular target: T3, GABPA (Homo sapiens, UniProt Q06546 1-454); settings: protein: recombinant; tags: N-terminal GST; dsDNA, one strand shown
# T3 sequence: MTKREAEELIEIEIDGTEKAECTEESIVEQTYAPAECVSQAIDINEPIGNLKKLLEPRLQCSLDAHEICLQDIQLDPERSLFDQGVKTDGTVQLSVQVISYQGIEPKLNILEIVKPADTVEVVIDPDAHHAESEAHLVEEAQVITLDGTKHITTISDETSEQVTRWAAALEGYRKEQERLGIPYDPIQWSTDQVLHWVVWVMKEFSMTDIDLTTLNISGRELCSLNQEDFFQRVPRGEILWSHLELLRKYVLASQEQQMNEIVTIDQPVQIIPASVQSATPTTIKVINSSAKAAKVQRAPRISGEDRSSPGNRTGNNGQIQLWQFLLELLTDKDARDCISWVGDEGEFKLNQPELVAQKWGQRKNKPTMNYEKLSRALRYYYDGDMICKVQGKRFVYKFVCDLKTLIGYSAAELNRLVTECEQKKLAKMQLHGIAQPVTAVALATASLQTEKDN
# In short: as §1
# [4] = molecular target: T4, ERG (Homo sapiens, UniProt P11308 1-479); settings: protein: recombinant; tags: N-terminal GST; dsDNA, one strand shown
# T4 sequence: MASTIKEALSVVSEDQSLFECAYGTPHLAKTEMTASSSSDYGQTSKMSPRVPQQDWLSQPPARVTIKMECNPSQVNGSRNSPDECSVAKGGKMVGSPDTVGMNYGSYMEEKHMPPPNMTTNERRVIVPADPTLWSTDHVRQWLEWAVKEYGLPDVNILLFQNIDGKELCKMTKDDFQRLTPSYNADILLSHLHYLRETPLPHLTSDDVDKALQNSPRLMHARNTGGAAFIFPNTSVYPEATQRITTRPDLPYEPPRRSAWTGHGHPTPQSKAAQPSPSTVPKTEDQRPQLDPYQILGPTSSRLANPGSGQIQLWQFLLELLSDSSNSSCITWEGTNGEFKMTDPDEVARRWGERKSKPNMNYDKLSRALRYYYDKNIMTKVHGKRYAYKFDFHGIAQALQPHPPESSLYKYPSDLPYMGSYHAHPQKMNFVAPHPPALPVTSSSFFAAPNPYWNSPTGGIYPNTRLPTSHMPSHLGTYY
# In short: as §1
# [5] = molecular target: ELF1 (Homo sapiens, UniProt P32519 1-619); settings: protein: recombinant; tags: N-terminal GST; dsDNA, one strand shown
# In short: as §1
# [6] = molecular target: T5, EHF (Homo sapiens, UniProt Q9NZC4 1-300); settings: protein: recombinant; tags: N-terminal GST; dsDNA, one strand shown
# T5 sequence: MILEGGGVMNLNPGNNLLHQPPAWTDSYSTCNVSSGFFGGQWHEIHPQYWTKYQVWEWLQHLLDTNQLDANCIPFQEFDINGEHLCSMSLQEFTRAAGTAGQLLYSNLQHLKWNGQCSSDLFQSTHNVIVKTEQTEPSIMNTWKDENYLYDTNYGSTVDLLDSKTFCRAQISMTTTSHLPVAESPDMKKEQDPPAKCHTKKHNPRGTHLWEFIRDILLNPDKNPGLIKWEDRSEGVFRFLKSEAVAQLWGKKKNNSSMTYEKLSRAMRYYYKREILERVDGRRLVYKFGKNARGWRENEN
# In short: as §1
# [7] = molecular target: SPI1 (Homo sapiens, UniProt P17947 1-270); settings: protein: recombinant; tags: N-terminal GST; dsDNA, one strand shown
# In short: as §1
# [8] = molecular target: SPIB (Homo sapiens, UniProt Q01892 1-262); settings: protein: recombinant; tags: N-terminal GST; dsDNA, one strand shown
# In short: as §1
# [9] = molecular target: T6, ELK3 (Homo sapiens, UniProt P41970 1-407); settings: protein: recombinant; tags: N-terminal GST; dsDNA, one strand shown
# T6 sequence: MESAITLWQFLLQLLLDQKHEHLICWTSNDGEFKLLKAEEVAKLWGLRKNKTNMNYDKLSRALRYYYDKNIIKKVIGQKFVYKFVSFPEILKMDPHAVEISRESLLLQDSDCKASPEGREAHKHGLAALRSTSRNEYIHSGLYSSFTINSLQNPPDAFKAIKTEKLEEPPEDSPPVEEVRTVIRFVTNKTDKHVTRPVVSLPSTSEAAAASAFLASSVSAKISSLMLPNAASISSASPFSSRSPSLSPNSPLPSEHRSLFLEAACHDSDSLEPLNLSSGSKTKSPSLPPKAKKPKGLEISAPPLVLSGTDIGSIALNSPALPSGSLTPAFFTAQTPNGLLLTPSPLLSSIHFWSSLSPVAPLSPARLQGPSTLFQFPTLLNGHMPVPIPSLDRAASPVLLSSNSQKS
# In short: as §1
# [10] = molecular target: T7, FEV (Homo sapiens, UniProt Q99581 1-238); settings: protein: recombinant; tags: N-terminal GST; dsDNA, one strand shown
# T7 sequence: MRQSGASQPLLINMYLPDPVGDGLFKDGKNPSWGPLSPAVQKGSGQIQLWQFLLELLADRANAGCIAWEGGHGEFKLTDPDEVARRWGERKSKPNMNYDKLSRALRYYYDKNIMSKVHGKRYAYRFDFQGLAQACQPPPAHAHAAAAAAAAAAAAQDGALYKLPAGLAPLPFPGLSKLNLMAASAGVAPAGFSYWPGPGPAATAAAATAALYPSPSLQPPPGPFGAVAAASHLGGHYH
# In short: as §1
# [11] = molecular target: ETV5 (Homo sapiens, UniProt P41161 1-510); settings: protein: recombinant; tags: N-terminal GST; dsDNA, one strand shown
# In short: as §1
# [12] = molecular target: HSF1 (Homo sapiens, UniProt Q00613 1-529); settings: protein: recombinant; tags: N-terminal GST; chain copies: 3; dsDNA, one strand shown
# In short: as §1
# [13] = molecular target: T8, SPIC (Homo sapiens, UniProt Q8N5J4 1-248); settings: protein: recombinant; tags: N-terminal GST; dsDNA, one strand shown
# T8 sequence: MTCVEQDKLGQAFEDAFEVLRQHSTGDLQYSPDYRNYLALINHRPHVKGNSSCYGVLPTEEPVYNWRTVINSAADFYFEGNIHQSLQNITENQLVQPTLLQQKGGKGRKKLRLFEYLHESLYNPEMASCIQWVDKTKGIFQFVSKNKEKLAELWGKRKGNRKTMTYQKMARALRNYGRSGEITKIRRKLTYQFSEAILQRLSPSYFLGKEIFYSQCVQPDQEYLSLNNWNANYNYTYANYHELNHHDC
# In short: as §1
# [14] = molecular target: ELF4 (Homo sapiens, UniProt Q99607 1-663); settings: protein: recombinant; tags: N-terminal GST; dsDNA, one strand shown
# In short: as §1
# [15] = molecular target: T9, ELK4 (Homo sapiens, UniProt P28324-2 1-405); settings: protein: recombinant; tags: N-terminal GST; dsDNA, one strand shown
# T9 sequence: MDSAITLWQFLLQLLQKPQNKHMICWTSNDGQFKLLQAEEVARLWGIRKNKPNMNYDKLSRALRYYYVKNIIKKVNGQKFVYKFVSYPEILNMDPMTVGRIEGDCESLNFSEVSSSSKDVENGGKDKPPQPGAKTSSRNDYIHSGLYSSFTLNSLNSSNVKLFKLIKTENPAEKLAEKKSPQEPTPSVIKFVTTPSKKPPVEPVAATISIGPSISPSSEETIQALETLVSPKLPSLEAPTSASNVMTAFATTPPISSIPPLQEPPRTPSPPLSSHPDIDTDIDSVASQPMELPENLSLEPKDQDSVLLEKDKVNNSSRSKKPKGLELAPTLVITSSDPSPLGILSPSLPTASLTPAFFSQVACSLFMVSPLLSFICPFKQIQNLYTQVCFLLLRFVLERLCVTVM
# In short: as §1
# [16] = molecular target: T10, ETV2 (Homo sapiens, UniProt O00321 1-342); settings: protein: recombinant; tags: N-terminal GST; dsDNA, one strand shown
# T10 sequence: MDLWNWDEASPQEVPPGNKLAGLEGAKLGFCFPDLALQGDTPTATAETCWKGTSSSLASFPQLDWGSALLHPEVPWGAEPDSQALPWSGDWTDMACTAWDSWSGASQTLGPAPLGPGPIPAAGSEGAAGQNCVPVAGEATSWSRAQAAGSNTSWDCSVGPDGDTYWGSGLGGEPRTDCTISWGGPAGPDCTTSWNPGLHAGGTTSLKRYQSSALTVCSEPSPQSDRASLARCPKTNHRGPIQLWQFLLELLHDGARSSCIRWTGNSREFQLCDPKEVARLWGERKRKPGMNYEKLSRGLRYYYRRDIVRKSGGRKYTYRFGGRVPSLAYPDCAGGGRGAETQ
# In short: as §1
# [17] = molecular target: T11, ELF3 (Homo sapiens, UniProt P78545 1-371); settings: protein: recombinant; tags: N-terminal GST; dsDNA, one strand shown
# T11 sequence: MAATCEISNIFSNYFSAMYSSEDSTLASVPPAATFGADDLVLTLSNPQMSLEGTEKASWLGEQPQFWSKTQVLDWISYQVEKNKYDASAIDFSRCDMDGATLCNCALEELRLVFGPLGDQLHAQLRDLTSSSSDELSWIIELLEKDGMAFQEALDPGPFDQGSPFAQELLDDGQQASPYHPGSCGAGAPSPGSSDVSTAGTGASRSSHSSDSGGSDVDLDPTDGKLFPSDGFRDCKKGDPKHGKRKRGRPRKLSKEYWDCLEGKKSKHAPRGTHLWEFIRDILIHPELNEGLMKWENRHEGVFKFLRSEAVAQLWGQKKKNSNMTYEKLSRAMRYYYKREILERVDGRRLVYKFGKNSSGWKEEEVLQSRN
# In short: as §1
# [18] = molecular target: CRX (Homo sapiens, UniProt O43186 1-299); settings: protein: recombinant; tags: N-terminal GST; dsDNA, one strand shown
# In short: as §1
# [19] = molecular target: ETV1 (Homo sapiens, UniProt P50549 1-477); settings: protein: recombinant; tags: N-terminal GST; dsDNA, one strand shown
# In short: as §1
# Chain of HSF1 (Q00613 whole entry): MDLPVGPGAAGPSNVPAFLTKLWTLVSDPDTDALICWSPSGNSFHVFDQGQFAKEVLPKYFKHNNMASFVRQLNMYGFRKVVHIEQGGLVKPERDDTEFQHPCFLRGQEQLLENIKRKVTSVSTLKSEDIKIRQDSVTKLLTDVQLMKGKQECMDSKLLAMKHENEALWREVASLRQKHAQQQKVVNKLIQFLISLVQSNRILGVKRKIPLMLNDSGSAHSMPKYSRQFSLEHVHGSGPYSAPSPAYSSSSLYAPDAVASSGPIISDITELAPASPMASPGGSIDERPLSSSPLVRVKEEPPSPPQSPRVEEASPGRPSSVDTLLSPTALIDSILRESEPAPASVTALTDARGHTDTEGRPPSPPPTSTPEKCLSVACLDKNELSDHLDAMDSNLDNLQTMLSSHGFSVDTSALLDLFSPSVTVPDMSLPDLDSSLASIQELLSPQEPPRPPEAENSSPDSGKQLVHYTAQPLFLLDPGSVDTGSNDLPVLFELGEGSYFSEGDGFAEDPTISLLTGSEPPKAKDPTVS
# Chain of ETV1 (P50549 whole entry): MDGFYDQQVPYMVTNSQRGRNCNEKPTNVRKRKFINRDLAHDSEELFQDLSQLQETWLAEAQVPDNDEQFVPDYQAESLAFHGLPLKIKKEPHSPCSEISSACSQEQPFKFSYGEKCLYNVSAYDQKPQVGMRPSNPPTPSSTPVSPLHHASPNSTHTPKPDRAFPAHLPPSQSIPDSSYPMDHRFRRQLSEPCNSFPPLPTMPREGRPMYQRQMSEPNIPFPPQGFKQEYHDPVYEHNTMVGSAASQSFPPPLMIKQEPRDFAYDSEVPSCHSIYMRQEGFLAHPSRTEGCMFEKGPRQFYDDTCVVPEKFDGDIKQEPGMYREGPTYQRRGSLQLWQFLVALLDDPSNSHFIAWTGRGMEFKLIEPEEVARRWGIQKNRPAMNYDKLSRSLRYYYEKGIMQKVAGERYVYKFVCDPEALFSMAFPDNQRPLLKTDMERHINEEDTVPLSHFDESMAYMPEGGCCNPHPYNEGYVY
# Chain of SPIB (Q01892 whole entry): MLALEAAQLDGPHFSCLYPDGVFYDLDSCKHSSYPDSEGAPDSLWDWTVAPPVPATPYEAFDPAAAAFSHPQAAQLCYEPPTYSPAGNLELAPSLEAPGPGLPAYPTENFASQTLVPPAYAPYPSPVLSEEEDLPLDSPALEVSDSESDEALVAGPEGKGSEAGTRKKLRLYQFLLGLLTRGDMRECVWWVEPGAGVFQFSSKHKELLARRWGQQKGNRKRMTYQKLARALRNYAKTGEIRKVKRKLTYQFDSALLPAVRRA
# Chain of CRX (O43186 whole entry): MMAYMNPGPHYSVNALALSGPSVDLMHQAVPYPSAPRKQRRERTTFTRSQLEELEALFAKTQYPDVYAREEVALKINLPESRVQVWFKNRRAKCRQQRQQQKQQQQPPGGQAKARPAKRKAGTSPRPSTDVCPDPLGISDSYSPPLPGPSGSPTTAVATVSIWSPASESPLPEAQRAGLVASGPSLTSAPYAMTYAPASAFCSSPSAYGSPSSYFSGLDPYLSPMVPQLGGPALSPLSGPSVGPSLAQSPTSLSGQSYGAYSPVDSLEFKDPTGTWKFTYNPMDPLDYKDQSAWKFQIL
# Chain of ETV5 (P41161 whole entry): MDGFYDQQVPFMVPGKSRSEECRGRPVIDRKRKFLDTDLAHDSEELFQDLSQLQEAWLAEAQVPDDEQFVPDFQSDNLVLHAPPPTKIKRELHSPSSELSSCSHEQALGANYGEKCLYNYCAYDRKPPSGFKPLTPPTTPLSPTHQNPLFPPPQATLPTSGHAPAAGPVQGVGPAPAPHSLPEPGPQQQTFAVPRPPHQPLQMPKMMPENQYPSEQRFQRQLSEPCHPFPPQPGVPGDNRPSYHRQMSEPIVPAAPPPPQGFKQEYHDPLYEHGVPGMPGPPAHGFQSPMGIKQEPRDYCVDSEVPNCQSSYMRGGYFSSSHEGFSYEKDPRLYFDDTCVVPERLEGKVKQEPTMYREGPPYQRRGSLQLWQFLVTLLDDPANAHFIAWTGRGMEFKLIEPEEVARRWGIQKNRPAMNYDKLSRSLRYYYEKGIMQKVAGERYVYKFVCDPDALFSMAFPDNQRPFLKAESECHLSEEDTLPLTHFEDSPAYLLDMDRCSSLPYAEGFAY
# Chain of ELF4 (Q99607 whole entry): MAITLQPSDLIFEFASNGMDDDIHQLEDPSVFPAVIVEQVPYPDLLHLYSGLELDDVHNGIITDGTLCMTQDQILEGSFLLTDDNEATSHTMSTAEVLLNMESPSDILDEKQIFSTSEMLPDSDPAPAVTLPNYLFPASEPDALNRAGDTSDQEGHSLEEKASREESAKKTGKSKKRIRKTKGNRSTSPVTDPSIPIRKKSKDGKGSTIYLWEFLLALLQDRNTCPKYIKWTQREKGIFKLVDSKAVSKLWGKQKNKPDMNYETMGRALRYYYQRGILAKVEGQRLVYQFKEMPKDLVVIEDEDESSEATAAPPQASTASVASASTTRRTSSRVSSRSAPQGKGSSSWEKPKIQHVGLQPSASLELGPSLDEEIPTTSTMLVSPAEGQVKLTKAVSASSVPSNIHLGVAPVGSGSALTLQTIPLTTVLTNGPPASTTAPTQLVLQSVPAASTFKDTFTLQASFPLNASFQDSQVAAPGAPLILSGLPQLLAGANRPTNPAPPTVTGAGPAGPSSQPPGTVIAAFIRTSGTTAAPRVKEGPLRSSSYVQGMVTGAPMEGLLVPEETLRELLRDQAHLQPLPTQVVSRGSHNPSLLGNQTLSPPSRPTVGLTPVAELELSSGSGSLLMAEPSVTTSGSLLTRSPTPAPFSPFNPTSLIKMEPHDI
# Chain of ELF1 (P32519 whole entry): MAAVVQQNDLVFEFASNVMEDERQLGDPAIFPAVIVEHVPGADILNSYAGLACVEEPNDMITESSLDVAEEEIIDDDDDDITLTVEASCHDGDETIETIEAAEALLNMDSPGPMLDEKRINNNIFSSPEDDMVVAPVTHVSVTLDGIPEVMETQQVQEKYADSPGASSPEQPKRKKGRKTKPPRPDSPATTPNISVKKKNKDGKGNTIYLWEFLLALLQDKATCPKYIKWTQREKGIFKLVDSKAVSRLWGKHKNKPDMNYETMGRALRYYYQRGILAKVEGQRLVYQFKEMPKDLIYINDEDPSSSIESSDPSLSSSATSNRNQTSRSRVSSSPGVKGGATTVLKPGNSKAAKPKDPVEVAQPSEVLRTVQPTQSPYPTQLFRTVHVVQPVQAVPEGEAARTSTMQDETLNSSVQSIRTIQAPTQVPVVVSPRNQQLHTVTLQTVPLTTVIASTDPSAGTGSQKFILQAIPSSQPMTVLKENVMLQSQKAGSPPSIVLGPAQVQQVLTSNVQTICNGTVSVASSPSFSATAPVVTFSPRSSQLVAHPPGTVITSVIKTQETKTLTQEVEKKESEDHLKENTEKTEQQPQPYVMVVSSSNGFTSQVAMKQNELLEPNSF
sequence,measurement,setting,value
TTGAAA,binding signal,[1],"1.22 fold enrichment (6-mer frequency, TF over GST control)"
same,binding signal,[2],"1.25 fold enrichment (6-mer frequency, TF over GST control)"
same,binding signal,[3],"1.11 fold enrichment (6-mer frequency, TF over GST control)"
same,binding signal,[4],"1.09 fold enrichment (6-mer frequency, TF over GST control)"
same,binding signal,[5],"1.23 fold enrichment (6-mer frequency, TF over GST control)"
same,binding signal,[6],"1.23 fold enrichment (6-mer frequency, TF over GST control)"
same,binding signal,[7],"1.18 fold enrichment (6-mer frequency, TF over GST control)"
same,binding signal,[8],"1.1 fold enrichment (6-mer frequency, TF over GST control)"
same,binding signal,[9],"1.09 fold enrichment (6-mer frequency, TF over GST control)"
same,binding signal,[10],"1.13 fold enrichment (6-mer frequency, TF over GST control)"
same,binding signal,[11],"1.18 fold enrichment (6-mer frequency, TF over GST control)"
same,binding signal,[12],"1.24 fold enrichment (6-mer frequency, TF over GST control)"
same,binding signal,[13],"1.15 fold enrichment (6-mer frequency, TF over GST control)"
same,binding signal,[14],"1.21 fold enrichment (6-mer frequency, TF over GST control)"
same,binding signal,[15],"1.18 fold enrichment (6-mer frequency, TF over GST control)"
same,binding signal,[16],"1.28 fold enrichment (6-mer frequency, TF over GST control)"
same,binding signal,[17],"1.13 fold enrichment (6-mer frequency, TF over GST control)"
same,binding signal,[18],"1.24 fold enrichment (6-mer frequency, TF over GST control)"
same,binding signal,[19],"1.16 fold enrichment (6-mer frequency, TF over GST control)"
